Bioassay records as filed in PubChem.
RecA splice inh = blocks M. tuberculosis RecA intein splicing. inhibition, % (no concentration beside the values). cell-free RecA intein splicing, fluorescence. actives 0.75% (n = 290,000). P9WHJ3; in the data active = inhibition above about 30%
GDH-TPI inh = counter-screen for M. tuberculosis FBA inhibitors: GDH-TPI coupled enzymes | GDH-TPI coupled enzyme counterscreen, NADH absorbance | inhibition, % at 4.8 µM | actives 1.2% (n = 360,000)
CCHF vOTU inh-1 = blocks the CCHF virus ovarian tumor domain protease. CCHFV vOTU protease, Pep-AMC fluorescence. inhibition, % at 11.5 µM. actives 0.55% (n = 370,000). AID 651958
Mtb FBA inh = Mtb fructose-bisphosphate aldolase inhibition; P9WQA3; purified M. tuberculosis FBA, fluorescence read-out; inhibition, % at 1 µM; actives 2.3% (n = 360,000); in the data active = inhibition above about 27%
Target sequence (P9WQA3 whole entry, looked up): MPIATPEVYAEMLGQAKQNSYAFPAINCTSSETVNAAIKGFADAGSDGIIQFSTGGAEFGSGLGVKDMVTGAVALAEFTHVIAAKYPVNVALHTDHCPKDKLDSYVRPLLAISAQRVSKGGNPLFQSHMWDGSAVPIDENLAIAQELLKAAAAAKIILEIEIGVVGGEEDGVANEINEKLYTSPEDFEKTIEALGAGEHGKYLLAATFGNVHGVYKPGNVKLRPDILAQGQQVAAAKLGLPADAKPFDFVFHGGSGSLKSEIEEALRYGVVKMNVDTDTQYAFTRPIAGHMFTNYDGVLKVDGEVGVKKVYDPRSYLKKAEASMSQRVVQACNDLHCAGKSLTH
CCHF vOTU inh-2 = confirmation of CCHF virus vOTU protease inhibitors; Recombinant CCHFV vOTU, Pep-AMC fluorescence; shares compounds with CCHF vOTU inh-1; AID 686976; inhibition, % at 11.5 µM; actives 17% (n = 1,900)
Hits are given with their value; – = inactive; · = no result given. Rows were chosen to be rich in hits. Some 4.2% of all compounds tested hit in one or more screens of this group. Rule as the data show it, unless noted: active = inhibition above about 30%; inactive = the rest.

SMILES | RecA splice inh | GDH-TPI inh | CCHF vOTU inh-1 | Mtb FBA inh | CCHF vOTU inh-2
CC1=C(C(=O)N2CCOCC2)CC(CC(=O)NCCN2CCOCC2)C(=O)N1Cc1ccccc1 (stereo not given) | · | – | 30 | – | –
CC(C)n1cc(-c2ccc(Cl)cc2)cc(C#N)c1=O | – | – | – | – | ·
NC1=C(Cl)C(=O)c2ccccc2C1=O | · | – | 81 | – | 81
O=C(N/N=C/c1cc2c(cc1Br)OCO2)c1cc2ccccc2o1 | – | – | – | – | ·
Cc1cc(NC(=O)CSc2nc(C)c(C)c(=O)[nH]2)no1 | – | – | – | – | ·
COCCNC(=O)NC12CC3(C)CC(C)(CC(C)(C3)C1)C2 | – | – | 35 | – | –
Cc1ccc2nc3n(c(=O)c2c1)-c1cc2ccccc2cc1C(=O)NC3Cc1ccccc1 (stereo not given) | · | – | – | – | ·
Cc1ccc(CN2CCCCC(NC(=O)c3ccccc3C)C2=O)cc1 (stereo not given) | · | · | – | · | ·
Cc1cc(=O)n(Cc2ccccc2)c(O)c1C#N | – | – | – | – | ·
Cc1cc(=O)n2c3c(c4c(cc13)c(CN(C)C)cc(=O)n4C)OC2 | · | – | 90.1 | – | 51.0
O=S(=O)(CC1NCCc2ccccc21)NCc1ccccc1 (stereo not given) | · | · | – | · | ·
CC1CCN(c2ccc(/C=N\Nc3nncn3N)cc2[N+](=O)[O-])CC1 | · | – | 88 | – | –
Oc1ccccc1N=Cc1c(O)ccc2ccccc12 | – | – | – | – | ·
CC(c1ccco1)N(Cc1ccco1)C(=O)Nc1ccccc1 (stereo not given) | – | – | 34.4 | – | –
Cc1cc(N2C(=O)Cc3ccccc3C2=O)ccc1C(C)C | – | – | – | – | ·
COc1cc(CCNC2=CC(=O)c3ncccc3C2=O)ccc1O | · | – | 74 | – | 78
C=CC[C@@H](CC(=O)NCCO)C(=O)NC[C@H](OC(=O)[C@@H](CC=C)Cc1ccc(F)cc1)c1ccccc1 | · | – | – | – | ·
CN(C)c1cccc2c1c(NS(=O)(=O)c1cn(C)cn1)nn2C | – | – | 52 | – | 50
CSc1ncccc1C(=O)OCC(=O)Nc1ccc(N2CCOCC2)cc1 | · | – | – | – | ·
O=C(Nc1ccc2c(c1)C(=O)OC2)c1ccccc1Cl | – | – | – | – | ·
COc1cc(OC)cc(C(=O)NCCCCc2ccccc2)c1 | – | – | – | – | ·
O=C(NCC(=O)N1CCN(Cc2ccccc2)CC1)c1ccc(Br)o1 | – | – | – | – | ·
O=c1[nH]c2cc(Cl)ccc2c(O)c1-c1cccc(Oc2ccccc2)c1 | – | – | – | – | ·
Cc1nc2ccccn2c1C(=O)N/N=C/c1ccccc1 | – | – | – | – | ·
COc1cc(/C=N/NC(=O)C(Cc2c[nH]c3ccccc23)NC(=O)OCc2ccccc2)cc([N+](=O)[O-])c1O (stereo not given) | – | 35.9 | 35.0 | – | –
SMILES | RecA splice inh | GDH-TPI inh | CCHF vOTU inh-1 | Mtb FBA inh | CCHF vOTU inh-2
Cc1ccc(CNc2ccc(O)cc2)cc1 | 85.3 | – | 62.5 | – | 71.7
COc1ccc(N2CCN(C(=O)C3COc4ccccc4O3)CC2)cc1 (stereo not given) | – | – | – | – | ·
Cc1cc2nccc(-c3ccc(Cl)cc3Cl)n2n1 | – | – | – | – | ·
CCOc1ccc(OCc2ccc(C(=O)O)o2)cc1 | – | – | – | – | ·
O=c1[nH]nc(CNc2ccc(O)cc2)c2ccccc12 | – | – | 53 | – | –
COC(=O)c1[nH]c2ccc(C)cc2c1NC(=O)NC1CCCCC1 | – | – | – | – | ·
COc1cc(/C=N/NC(=O)Cc2ccc(Br)cc2)cc(OC)c1O | – | – | – | – | ·
Cc1c(C)n(Cc2ccc(-c3ccccc3C(=O)O)cc2)c2ccc(C(=O)N[C@@H](C)c3ccc([N+](=O)[O-])cc3)cc12 | · | · | 42 | · | –
COc1ccc(OC)c(/C=C2\SC(=S)N(NS(=O)(=O)c3ccc(C)cc3)C2=O)c1 | – | – | 33.0 | – | –
CCCCC[C@H](C)N1C[C@@H](COCc2ccccc2)Oc2cc(N3CCC[C@H]3C(N)=O)ccc2S1(=O)=O | · | · | 35 | · | –
CN(C)c1ccc(/C=N/NC(=O)c2cc(=O)[nH]c3ccccc23)cc1 | – | – | 32 | – | –
O=c1cc(O)c2ccc(O)cc2o1 | – | – | – | – | ·
C=C1SC(Nc2c(C)cc(C)cc2C)=NC12CCCCC2 | – | – | – | – | ·
O=c1ccc2[n+]([O-])c3ccc(O)cc3oc-2c1 | – | – | 50 | – | –
CC1(C)CC(C(CCN(Cc2ccccc2)C(=O)c2ccco2)c2ccc(F)cc2)CCO1 (stereo not given) | 35 | – | 33 | – | –
COc1cccc2c1C(=O)c1c(O)c3c(c(O)c1C2=O)C[C@@](O)(C(=O)CO)C[C@@H]3O[C@H]1C[C@H](N)[C@H](O)[C@H](C)O1 | – | – | 41 | – | 30
Cc1nnc(N/N=C/c2c(Cl)cccc2Cl)n1N | – | – | 75 | – | –
CN1CCC/C1=C/C=C1\SC(=S)NC1=O | · | – | 40 | – | 33
FC(F)(F)Oc1ccc(Nc2nc(N3CCOCC3)nc(N3CCOCC3)n2)cc1 | – | – | – | – | ·
Cc1cccc(Nc2nc(N)nc(CCl)n2)c1C | – | – | – | – | ·
S=C(Nc1ccc2nsnc2c1)N1CCCC1 | · | – | 105 | – | –
Cc1nnc(SCC(=O)Nc2cccc(S(=O)(=O)N3CCCC3)c2)n1C1CC1 | · | – | – | – | ·
CCOC(=O)C1CCCN(C/C=C/c2ccccc2)C1 (stereo not given) | – | – | – | – | ·
CCC(=O)N/N=C/c1ccc(-c2ccc([N+](=O)[O-])cc2)o1 | – | – | – | – | ·
O=C(N/N=C/c1ccc([N+](=O)[O-])o1)C1CC1 | – | – | 32.4 | – | –
SMILES | RecA splice inh | GDH-TPI inh | CCHF vOTU inh-1 | Mtb FBA inh | CCHF vOTU inh-2
COc1ccc(CNc2nc3ccccc3n2CCN2CCCCC2)cc1 | – | – | – | – | ·
COc1ccc2oc(C(=O)OCC(=O)Nc3ccc(OC)c(S(N)(=O)=O)c3)c(C)c2c1 | – | – | – | – | ·
CCCCCC(=O)N1C[C@@H](n2cc(-c3ccc(F)cc3)nn2)[C@H](O)C[C@@H]1c1ccc(Cl)cc1 | · | – | 33.8 | – | –
C=CCn1c(CC(C)(C)C)nc2ccccc21 | – | – | – | – | ·
C=CCN1C(=O)c2ccc(C(=O)OCC(=O)Nc3ccccc3OC)cc2C1=O | · | – | 32 | – | –
COc1ccc(CN(C)C(=O)[C@H]2O[C@@H](n3ccc(=O)[nH]c3=O)[C@H](O)[C@@H]2O)cc1OC | · | · | 30.1 | – | –
